This note sets out measurements from PubChem BioAssay AID743279 (National Center for Advancing Translational Sciences (NCATS), 2014).

SMILES strings stand for the structures. The campaign covered roughly 360,000 compounds. About 17,000 (4.7%) were called active. Not shown: some 5% with an inconclusive outcome. The entries come from a sample that favours actives as a whole. A number with no mark means an inactive call. No stated cut-off is given here; in the data, active means activity change below about -50%; inconclusive means mostly about -30% to -49%; inactive means weaker than that.
On the % scale 0 is the no-effect control and ±100 the full control effect.

The assay in a line: qHTS for Inhibitors of Inflammasome Signaling: IL-1-beta AlphaLISA Primary Screen. Conditions: THP-1 LPS/ATP IL-1B secretion, 16 h; at 57.5 µM, active compounds read low. In outline:
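THP-1 cells pretreated 1 hr with compounds (up to 57.5 uM final), then stimulated with LPS (250 ng/mL final) plus ATP (1.25 mM final); secreted IL-1B measured by AlphaLISA after 16 hr, decreased signal indicating inhibition.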
(Quantitative high-throughput screening tests each substance at several concentrations.)
Take `O=C(C[C@H]1C[C@@H]2c3cc(NC(=O)C4CCC4)ccc3O[C@@H]2[C@H](CO)O1)NC1CCCCC1`: the activity change was 13%. With `N#Cc1cccc(NC(=O)COC(=O)c2ccccc2C(=O)c2ccc(Cl)c([N+](=O)[O-])c2)c1`, the activity change is -112% (active). The result for `O=C(CC1SC(N2CCCC2)=NC1=O)Nc1ccc(C(=O)NCCc2ccc(F)cc2)cc1` (stereo unspecified) reads 17.8%; that for `CC(C)CN(C(=O)Cn1c(=O)cnc2ccccc21)C1CCS(=O)(=O)C1` (stereo unspecified), 5.99%; that for `OC(c1ccccc1)(c1ccccc1)C1CCN(CCCOc2ccccc2)CC1`, -28.1%. Consider `NS(=O)(=O)c1ccc(CNC(=O)c2cccc(Oc3ccccc3)c2)cc1`, for which the activity change was -74.2% (active).

Turning to `O=C(Nc1ccncc1)c1ccc(Cl)c([N+](=O)[O-])c1`, the activity change was -64.8% (active). In the case of `Cc1ccc(-c2nc(C)sc2CC(=O)OCC(=O)Nc2c(F)cccc2F)cc1`, the activity change is 8.31%. The result for `O=[N+]([O-])c1ccccc1/C=C/CN1CCC(O)CC1` reads 7.25%; that for `O=S1(=O)CC(N2CCSCC2)CN1Cc1cn(Cc2cccc(Cl)c2)nn1` (stereo unspecified), -25.6%. The result for `COc1ccc(C2OC(CCc3ccccc3)Cc3[nH]c(=S)[nH]c(=O)c32)cc1` (stereo unspecified) reads -10.2%.

As to `CCN(CC)S(=O)(=O)c1ccc(N2CCN(C)CC2)c(NC(=O)Nc2ccccc2F)c1`, the activity change was -72.3% (active). Turning to `Cc1cc(OCCCCOc2ccc(C#N)cc2)ccc1[N+](=O)[O-]`, the activity change was 0%. Regarding `CCC1Nc2ncnc(N3CCN(c4ccccc4)CC3)c2N(Cc2ccc(Cl)cc2)C1=O` (stereo unspecified), the activity change was -19.1%. For the molecule `Cc1c(NC(=O)COC(=O)/C=C/c2cccc(F)c2)c(=O)n(-c2ccccc2)n1C`, the activity change was -1.18%. `NC(=O)c1ccc(NC(=O)COC(=O)c2ccc([N+](=O)[O-])cc2)cc1`: the activity change is 3.51%.

In the case of `CCOc1ccc(NC(=O)COc2ccc(S(=O)(=O)N3CCCC3)cc2)cc1`, the activity change is 5.76%. Turning to `COc1ccc(C(C)(O)c2nc(-c3ccc(C)c(C)c3)cs2)cc1` (stereo unspecified), the activity change is 22%.

Consider `CCOC(=O)C1=C(CCc2ccccc2)NC(=O)NC1c1ccc2ccccc2c1` (stereo unspecified), for which the activity change is -52.7% (active). With `CCOC(=O)c1c(NC(=S)SC)sc(C(=O)N2CCc3ccccc3C2)c1C`, the activity change is 1.46%. With `Cc1ccc(S(=O)(=O)N2CCN(C(=O)COC(=O)c3c(C)cc(C)cc3C)CC2)c(C)c1`, the activity change is -9.93%. As to `O=[N+]([O-])c1ccc(O)c(/C=N/Nc2ccccc2[N+](=O)[O-])c1`, the activity change was -51.4% (active). The result for `CCn1c2ccccc2c2cc(NC(=O)C/C(C)=N/NC(=O)c3ccccc3N)ccc21` reads 25.4%; that for `CN(C(=O)c1cccc(NC(=O)Cc2ccc(NC(=O)C3CCCN(C(=O)C4CC4)C3)cc2)c1)C1CC1` (stereo unspecified), 54.5%; that for `CCCC(C(=O)N1CCOCC1)N1C(=O)C2C3C=CC(C3)C2C1=O` (stereo unspecified), -7.71%. As to `COc1ccc(C2(O)C(=O)Nc3ccccc32)cc1` (stereo unspecified), the activity change is 16%.
